Reference: PubChem BioAssay (EPA / NIEHS)
Calls of active or inactive are those of the source. How the source made its calls: active means hit-call score of the fitted dose curve at least 0.9, where 1 is the maximum; inactive means score below 0.9.

Columns and labels:
Details in all cases: mRNA level, 48 h; actives raise or lower the signal
[1] = read-out: Glutamate-cysteine ligase catalytic (GCLC), GCLC (gene 2729); assay: LTEA_HepaRG_GCLC: Life Technologies and Expression Analysis (LTEA) Assay for Glutamate-cysteine ligase catalytic (GCLC) using HepaRG (AID 2283498)
In short: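 HepaRG, 48 h exposure, 8-pt half-log series from 100 uM, 0.5% DMSO vehicle; TaqMan qRT-PCR for GCLC mRNA, housekeeping-normalized; bidirectional curve fit vs DMSO baseline.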

[2] = read-out: growth arrest and DNA damage 45 (GADD45G), GADD45G (gene 10912); assay: LTEA_HepaRG_GADD45G: Life Technologies and Expression Analysis (LTEA) Assay for growth arrest and DNA damage 45 (GADD45G) using HepaRG (AID 2283499)
In short: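 Concentration-response in HepaRG: 48 h dosing, 0.5% DMSO, highest level 100 uM. GADD45G expression by qRT-PCR, normalised to endogenous controls; bidirectional fit to DMSO.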

[3] = read-out: Glutamate-cysteine ligase regulatory (GCLM), GCLM (gene 2730); assay: LTEA_HepaRG_GCLM: Life Technologies and Expression Analysis (LTEA) Assay for Glutamate-cysteine ligase regulatory (GCLM) using HepaRG (AID 2283500)
In short: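 Endpoint is GCLM transcript level by qRT-PCR, normalized to three housekeeping genes, after 48 h chemical exposure of human HepaRG cells (0.5% DMSO vehicle, top 100 uM, half-log dilutions). Fitting was bidirectional relative to DMSO.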

[4] = read-out: Glutathione S-transferase M3 (GSTM3), GSTM3 (gene 2947); assay: LTEA_HepaRG_GSTM3: Life Technologies and Expression Analysis (LTEA) Assay for Glutathione S-transferase M3 (GSTM3) using HepaRG (AID 2283501)
In short: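 Expression of GSTM3 is determined by qRT-PCR in human liver HepaRG cells treated 48 h with an 8-point half-log range from 100 uM in 0.5% DMSO.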

[5] = read-out: Heat shock 70 kDa protein 1 (HSPA1A), gene 3303; assay: LTEA_HepaRG_HSPA1A: Life Technologies and Expression Analysis (LTEA) Assay for Heat shock 70 kDa protein 1 (HSPA1A) using HepaRG (AID 2283502)
In short: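 Cells were plated and cultured for 48 h, then switched to serum-free induction medium. Chemicals were added at eight half-log concentrations up to 100 uM for 48 h. RNA was then isolated and HSPA1A measured by qRT-PCR with bidirectional curve fitting against DMSO.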

[6] = read-out: 3-Hydroxy-3-Methylglutaryl-CoA Synthase 2 (HMGCS2), HMGCS2 (gene 3158); assay: LTEA_HepaRG_HMGCS2: Life Technologies and Expression Analysis (LTEA) Assay for 3-Hydroxy-3-Methylglutaryl-CoA Synthase 2 (HMGCS2) using HepaRG (AID 2283504)
In short: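 This steatosis marker was read as HMGCS2 mRNA change in HepaRG cells treated 48 h with up to 100 uM chemical. Normalisation used housekeeping genes; activity in either direction was fitted relative to 0.5% DMSO vehicle.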

[7] = read-out: HGF (gene 3082); assay: LTEA_HepaRG_HGF: Life Technologies and Expression Analysis (LTEA) Assay for Hepatocyte Growth Facto (HGF) using HepaRG (AID 2283505)
In short: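 Using HepaRG monolayers kept in 0.5% DMSO, chemicals were tested in duplicate over eight half-log concentrations from 100 uM for 48 h. Endpoint: HGF mRNA change relative to DMSO, normalized to ACTB/GAPDH/POLR2A.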

[8] = read-out: Insulin Like Growth Factor 1 (IGF1), IGF1 (gene 3479); assay: LTEA_HepaRG_IGF1: Life Technologies and Expression Analysis (LTEA) Assay for Insulin Like Growth Factor 1 (IGF1) using HepaRG (AID 2283506)
In short: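 Cells are thawed, plated and cultured 48 h, then exposed in duplicate to chemical (highest 100 uM, half-log steps, 0.5% DMSO) for another 48 h. Total RNA is analysed by Fluidigm qRT-PCR for IGF1 expression relative to vehicle.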

[9] = read-out: Intercellular Adhesion Molecule 1 (ICAM1), ICAM1 (gene 3383); assay: LTEA_HepaRG_ICAM1: Life Technologies and Expression Analysis (LTEA) Assay for Intercellular Adhesion Molecule 1 (ICAM1) using HepaRG (AID 2283507)
In short: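 Using the human liver line HepaRG, compounds are tested in duplicate over 48 h at concentrations up to 100 uM. Expression is determined by TaqMan qRT-PCR, normalized to endogenous controls, and analysed relative to 0.5% DMSO vehicle.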

[10] = read-out: Insulin-like growth factor-binding protein 1 (IGFBP1), IGFBP1 (gene 3484); assay: LTEA_HepaRG_IGFBP1: Life Technologies and Expression Analysis (LTEA) Assay for Insulin-like growth factor-binding protein 1 (IGFBP1) using HepaRG (AID 2283508)
In short: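 HepaRG, 48 h, 8 conc. (max 100 uM, half-log), duplicates, 0.5% DMSO. Readout: TaqMan qRT-PCR, ACTB/GAPDH/POLR2A normalisation. Fit: bidirectional vs DMSO.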

[11] = read-out: Interleukin 6 (IL6), IL6 (gene 3569); assay: LTEA_HepaRG_IL6: Life Technologies and Expression Analysis (LTEA) Assay for Interleukin 6 (IL6) using HepaRG (AID 2283509)
In short: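 qRT-PCR read-out of IL6 transcript, normalized to three housekeeping genes, after 48 h chemical exposure of HepaRG cells; 8-point half-log series, top 100 uM, 0.5% DMSO vehicle. Bidirectional curve fitting against DMSO baseline.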

[12] = read-out: Potassium channel subfamily K member 1 (KCNK1), KCNK1 (gene 3775); assay: LTEA_HepaRG_KCNK1: Life Technologies and Expression Analysis (LTEA) Assay for Potassium channel subfamily K member 1 (KCNK1) using HepaRG (AID 2283511)
In short: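 HepaRG, 48 h exposure, 8-pt half-log series top 100 uM, 0.5% DMSO vehicle, duplicates. Readout: KCNK1 transcript by qRT-PCR (Fluidigm array), housekeeping-normalized; bidirectional curve fit relative to DMSO baseline.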

[13] = read-out: Keratin 19 (KRT19), KRT19 (gene 3880); assay: LTEA_HepaRG_KRT19: Life Technologies and Expression Analysis (LTEA) Assay for Keratin 19 (KRT19) using HepaRG (AID 2283512)
In short: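 Readout is qRT-PCR of KRT19 mRNA, normalized to ACTB, GAPDH and POLR2A, from HepaRG cells treated 48 h with eight-point half-log dilutions topping at 100 uM. Activity in either direction is scored relative to 0.5% DMSO vehicle.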

[14] = read-out: JUN Transcription Factor, JUN (gene 3725); assay: LTEA_HepaRG_JUN: Life Technologies and Expression Analysis (LTEA) Assay for JUN Transcription Factor using HepaRG (AID 2283513)
In short: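 Read-out is JUN transcript level by TaqMan qRT-PCR, normalized to ACTB, GAPDH and POLR2A, after 48 h chemical treatment of HepaRG cells. Concentration-response spanned eight half-log points up to 100 uM in 0.5% DMSO.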

[15] = read-out: Lipase C (LIPC), LIPC (gene 3990); assay: LTEA_HepaRG_LIPC: Life Technologies and Expression Analysis (LTEA) Assay for Lipase C (LIPC) using HepaRG (AID 2283514)
In short: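 HepaRG, 48 h exposure, 8-pt half-log series from 100 uM in 0.5% DMSO, duplicates. Readout: LIPC mRNA by Fluidigm qRT-PCR, housekeeping-normalized (ACTB/GAPDH/POLR2A). Gain or loss fitted bidirectionally against DMSO baseline.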

[16] = read-out: Lipoprotein lipase (LPL), LPL (gene 4023); assay: LTEA_HepaRG_LPL: Life Technologies and Expression Analysis (LTEA) Assay for Lipoprotein lipase (LPL) using HepaRG (AID 2283515)
In short: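 HepaRG, 48 h exposure, 8-pt half-log dilutions from 100 uM, 0.5% DMSO vehicle, duplicates; qRT-PCR (Fluidigm array) of LPL mRNA vs housekeeping genes; bidirectional curve fit relative to DMSO baseline.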

[17] = read-out: matrix metalloproteinase-10 (MMP10), MMP10 (gene 4319); assay: LTEA_HepaRG_MMP10: Life Technologies and Expression Analysis (LTEA) Assay for matrix metalloproteinase-10 (MMP10) using HepaRG (AID 2283517)
In short: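 Transcript levels come from Fluidigm qRT-PCR normalized to three housekeeping genes, with curves fitted bidirectionally against 0.5% DMSO. Human HepaRG cells were dosed for 48 hours at concentrations up to 100 uM.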

[18] = read-out: MicroRNA 122 (MIR122), gene 406906; assay: LTEA_HepaRG_MIR122: Life Technologies and Expression Analysis (LTEA) Assay for MicroRNA 122 (MIR122) using HepaRG (AID 2283516); further: the transcript read is the microRNA miR-122
In short: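 Human liver HepaRG cultures receive test chemicals for 48 h at eight half-log concentrations from 100 uM. Expression is quantified by qRT-PCR with ACTB/GAPDH/POLR2A normalization and fitted bidirectionally against 0.5% DMSO.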

COC(=O)CCCCC(=O)OC
outcome [1]: inactive | outcome [2]: inactive | outcome [3]: inactive | outcome [4]: inactive | outcome [5]: inactive | outcome [6]: inactive | outcome [7]: inactive | outcome [8]: inactive | outcome [9]: inactive | outcome [10]: inactive | outcome [11]: inactive | outcome [12]: inactive | outcome [13]: inactive | outcome [14]: inactive | outcome [15]: inactive | outcome [16]: inactive | outcome [17]: inactive

Oc1cc2ccccc2c2ccccc12
outcome [1]: inactive | outcome [2]: inactive | outcome [3]: inactive | outcome [4]: inactive | outcome [5]: inactive | outcome [6]: inactive | outcome [7]: inactive | outcome [8]: inactive | outcome [9]: inactive | outcome [10]: inactive | outcome [11]: inactive | outcome [12]: inactive | outcome [14]: inactive | outcome [15]: inactive | AC50 [16]: 50 µM (active) | outcome [18]: inactive | outcome [17]: inactive
